# The supplement of paper PMC7057948, “A genome-wide approach for identification and characterisation of metabolite-inducible systems” (Nature Communications, 2020)
# Test system: KynR/P_H16_RS14030 L-kynurenine biosensor (pEH136)
# Assay: relative induction of RFP reporter vs primary effector; higher = stronger activation
# Details: inducer concentration 5 mM; 6 h; Cupriavidus necator H16; minimal medium + 0.4% gluconate
# Experimental: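 Orthogonality screen of 21 primary inducers against 21 transcription factor/inducible promoter–mRFP biosensors in C. necator H16 in minimal medium, robotic 96-well format, 5 mM inducer, 30 °C. OD-normalised RFP fluorescence was read 6 h later and expressed as relative induction (%) = 100 × (FL compound − FL uninduced)/(FL primary inducer − FL uninduced); mean of n=4. Cognate pairs (100% by definition) omitted.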
row,SMILES,relative induction of RFP reporter
1,OC1OC[C@H](O)[C@H](O)[C@H]1O (mixture of isomers) [L-arabinose],0.181%
2,O=C(O)C(O)C(O)C(=O)O (configuration not stated) [tartrate],0.0585%
3,C=CC(=O)O [acrylate],0.406%
4,O=C(O)C1CCCCC1 [cyclohexane-1-carboxylate],0.977%
5,CC(=O)C(C)O (configuration not stated) [acetoin],0.0145%
6,O=C(O)CS(=O)(=O)O [sulfonatoacetate],0.55%
7,O=C(O)c1ccccc1O [salicylate],-0.248%
8,O=c1[nH]c(=O)c2nc[nH]c2[nH]1 [xanthine],0.0316%
9,NCCC(=O)O [β-alanine],-0.589%
10,N[C@@H](Cc1ccccc1)C(=O)O [L-phenylalanine],1.98%
11,C=C(CC(=O)O)C(=O)O [itaconate],-0.472%
12,O=C(O)c1ccccc1 [benzoate],-0.112%
13,N[C@@H](Cc1ccc(O)cc1)C(=O)O [L-tyrosine],0.164%
14,O=CO [formate],0.482%
15,O=C(O)CCO [3-hydroxypropanoate],-0.395%
16,O=C(O)C(=O)c1ccccc1 [phenylglyoxylate],0.112%
17,"O=C(O)c1ccc(O)c(O)c1 [3,4-dihydroxybenzoate]",0.138%
